Screens: PubChem BioAssay, The Scripps Research Institute Molecular Screening Center
The sample as a whole holds a higher share of hits than the screen did.
SF-1 inh = inhibitors of human nuclear receptor SF-1; AID 525; CHO-K1 Gal4-SF-1 LBD luciferase reporter; inhibition, % at 10 µM; 65,000 tested, 0.55% active; Q13285;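 active = inhibition above the mean inhibition of all tested compounds plus 3 SD, cut at about 48% in these data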
Target sequence (Q13285 whole entry, looked up, the tested form may be a part): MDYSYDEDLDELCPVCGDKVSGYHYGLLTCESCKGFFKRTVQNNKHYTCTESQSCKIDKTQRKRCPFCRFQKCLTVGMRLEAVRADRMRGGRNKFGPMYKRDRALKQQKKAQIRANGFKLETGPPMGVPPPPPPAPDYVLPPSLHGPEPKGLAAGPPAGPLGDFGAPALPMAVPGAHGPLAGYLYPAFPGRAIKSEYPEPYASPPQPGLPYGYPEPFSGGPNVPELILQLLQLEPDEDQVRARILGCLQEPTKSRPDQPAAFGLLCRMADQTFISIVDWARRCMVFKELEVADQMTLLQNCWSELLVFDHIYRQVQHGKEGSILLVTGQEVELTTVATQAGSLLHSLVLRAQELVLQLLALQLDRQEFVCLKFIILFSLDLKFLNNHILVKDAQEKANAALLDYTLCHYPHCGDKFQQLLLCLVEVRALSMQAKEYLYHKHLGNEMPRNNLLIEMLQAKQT
A number is an active result; . = inactive.

SMILES	SF-1 inh
C=CCNC(=O)CN(c1ccc(F)cc1)S(=O)(=O)c1ccc(OC)cc1	.
COc1cccc2c1C(=O)c1c(O)c3c(c(O)c1C2=O)C[C@@](O)(C(C)=O)C[C@@H]3O[C@H]1C[C@H](N)[C@H](O)[C@H](C)O1	89.3
Cc1ccc(C(=O)/C=C/Nc2ccccn2)cc1	82.8
OCCOCCNc1ncnc2c1cnn2-c1ccc(Cl)cc1	.
Cc1ccc(N2C(N)=NC(N)=NC23CCCC3)c(C)c1	.
COc1ccc(-c2cc(C(=O)OC3CCOC3=O)c3ccccc3n2)cc1OC (centres undefined)	.
Cc1cc(C(=O)OCC(=O)N2CCc3ccccc32)c(C)o1	.
O=C1/C(=C/Nc2ccc3c(c2)OCO3)CCc2ccccc21	74.2
O=C(NC1CCCCC1)c1ccc(S(=O)(=O)N2CCCCC2)cc1	.
Cc1noc(C)c1CSc1nc2ccccc2s1	.
O=c1[nH]c(N2CCOCC2)nc2ncn(Cc3ccccc3)c12	.
COC(=O)c1ccccc1NC(=O)Nc1cc(C)cc(C)n1	.
COc1ccc2sc(NC(=O)CC(C)C)nc2c1	.
Clc1cccc(-c2nc(-c3ccccn3)no2)c1	71
Cc1ccc(-c2nc(-c3ccccn3)no2)cc1Cl	86
Cc1ccnc2ccc(-c3nc4ccccc4o3)cc12	.
Clc1ccc(OCc2nc(-c3ccncc3)no2)c(Cl)c1	.
CCOC(=O)c1cnc(-n2nc(C)cc2C)nc1NCc1ccc2c(c1)OCO2	.
Cc1ccc(NC(=O)CS(=O)CC(=O)NCC2CCCO2)cc1 (centres undefined)	.
O=C(Cn1nnc(-c2ccccc2)n1)OCc1csc(-c2ccccc2)n1	.
CCOc1ccccc1N(CC(=O)Nc1ccc(C)cc1)S(C)(=O)=O	.
Cc1cc(/C=N/n2cnnc2)c(C)n1-c1ccc(OCc2ccc(F)cc2)cc1	85.7
C/C=C/c1ccc(OC)c(OC(C)=O)c1	.
CCC(C)NS(=O)(=O)c1ccc(NC(=O)c2c(-c3ccccc3)noc2C)cc1 (centres undefined)	.
COc1cccc(N2CCN(c3ncnc4c3[nH]c3ccc(F)cc34)CC2C)c1 (centres undefined)	96.1
SMILES	SF-1 inh
O=c1[nH]cnc2c1N1CCC2CC1	.
C=CCn1c2ccccc2c2nnc(SCCCn3c(=O)[nH]c4ccccc43)nc21	.
O=C(NCCCN1CCCCCC1)c1ccc2c(c1)NC(=O)C(N1CCOCC1)S2 (centres undefined)	.
CCOc1ccccc1C(=O)N1CCN=C1SC	.
COC(=O)Nc1ccc(S(=O)(=O)N2c3ccccc3CCC2C)cc1 (centres undefined)	.
O=C(Nc1ccccc1)c1cccc(-c2nnc(-c3ccccc3)o2)c1	62.7
CCc1nc(NCc2ccccn2)c2oc3ccccc3c2n1	.
Cc1ccc(Cn2c(CN3CC(C)OC(C)C3)nc3c2c(=O)n(C)c(=O)n3C)cc1 (centres undefined)	.
Cc1ccc(CNc2nc3ccccc3s2)s1	61
CCOC(=O)c1cccc(NC(=O)Cn2cc3c(n2)CCC(C)C3)c1 (centres undefined)	.
O=C(Nc1nc(-c2ccccn2)cs1)c1ccc(S(=O)(=O)N2CCCCC2)cc1	64.1
COC(=O)c1cc(OC)c(OC)cc1NC(=O)CSc1nnnn1Cc1ccccc1	.
CC(NC(=O)C1CCC(=O)N1Cc1ccc(F)cc1)c1ccc2c(c1)OCCO2 (centres undefined)	.
CC(=O)c1c(C)[nH]c(C(=O)Nc2ccc(C)cn2)c1C	50.8
COC(=O)C1=C(CSc2nnnn2C)NC(=O)NC1c1cc(C)ccc1C (centres undefined)	.
COc1ccc(N2CCN(C(=O)CN3C(=O)C4CC=CCC4C3=O)CC2)cc1 (centres undefined)	.
O=C(O)CCC(=O)N1CCN(c2cccc(Cl)c2)CC1	.
CCC(=O)Nc1nc(C)cc(SCC(=O)OC)n1	.
COc1ccc(OC)c(NC(=O)CSc2nnc(CNc3ccc(F)cc3)o2)c1	.
O=C(Nc1nccs1)c1ccc(COc2ccccc2Br)o1	.
CCC(C)OC(=O)c1[nH]c2c(c1C)C(=O)CC(c1ccc(N(C)C)cc1)C2 (centres undefined)	.
CC(=O)c1cccc(NC(=O)c2cc(C(C)C)on2)c1	.
CCCCN1CC(C(=O)NC2CCCCC2)CC1=O (centres undefined)	.
O=C(CCC1CCCCC1)NCc1ccncc1	.
COC(=O)C(Cc1ccc(O)cc1)NC(=O)c1ccccc1OC (centres undefined)	.
SMILES	SF-1 inh
C=CCSc1nncn1/N=C/c1ccc(OC)cc1	.
O=C(NCc1nnc(SCC(=O)N2CCC(Cc3ccccc3)CC2)o1)c1ccccc1F	.
Cc1ccc2cccc(OC(=O)c3ccc4c(c3)OCCO4)c2n1	.
O=C(NC1CCCCCC1)C1CCN(C(=O)Cc2ccccc2)CC1	.
COc1ccc(-c2ccc(CCC(=O)O)n2C(C)C)cc1	.
CC1CCCCC1NS(=O)(=O)c1ccc(S(=O)(=O)NCc2ccncc2)cc1 (centres undefined)	69.8
C/C(N)=C(/C#N)C(=O)COC(=O)c1cc(C)n(-c2ccc(F)cc2)c1C	.
